Experimental findings from ChEMBL document CHEMBL3988442, “University of Dundee, Small-Polar-MMV Screening Library” (2021) are described below.

Experiment [1] concerns the target T1, Aspartate--tRNA(Asp/Asn) ligase (Mycobacterium tuberculosis (strain ATCC 25618 / H37Rv)) (UniProt P9WFW3). Also: in the data most compounds retested in dose-response had high values.
T1 sequence (whole entry): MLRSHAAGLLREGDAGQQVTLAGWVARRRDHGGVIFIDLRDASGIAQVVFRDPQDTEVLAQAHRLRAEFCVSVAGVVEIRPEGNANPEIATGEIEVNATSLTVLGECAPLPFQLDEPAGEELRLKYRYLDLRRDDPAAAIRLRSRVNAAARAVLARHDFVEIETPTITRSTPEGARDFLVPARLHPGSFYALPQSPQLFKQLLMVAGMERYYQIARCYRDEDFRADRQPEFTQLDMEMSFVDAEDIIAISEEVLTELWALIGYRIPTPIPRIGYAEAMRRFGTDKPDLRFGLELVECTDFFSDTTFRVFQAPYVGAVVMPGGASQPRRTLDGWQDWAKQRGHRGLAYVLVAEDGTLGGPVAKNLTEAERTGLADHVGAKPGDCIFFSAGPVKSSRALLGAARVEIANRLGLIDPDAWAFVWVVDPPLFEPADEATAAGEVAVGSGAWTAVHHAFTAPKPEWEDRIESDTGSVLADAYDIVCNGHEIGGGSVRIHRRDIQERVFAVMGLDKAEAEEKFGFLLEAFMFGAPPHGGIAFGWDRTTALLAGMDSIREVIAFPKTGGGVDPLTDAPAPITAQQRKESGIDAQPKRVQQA
Put plainly: Assay for Asp RNA synthetase-1 from Mycobacterium tuberculosis. The format is functional. Also on record: scale not given: direction of the effect not stated beside the values. As to conditions: 30 µM.

Experiment [2] concerns the target Shiga toxin 2 (Escherichia coli O157:H7) (UniProt P09385+P09386). Put plainly: E. coli 0.157:H7 Shiga Toxin SOP - stx2 screening assay. It counts as functional. Also on record: scale not given: direction of the effect not stated beside the values. As to conditions: 30 µM.

Take `COc1ccc(OCc2sc(C3(O)CCCNCC3)nc2C)cc1` (centres undefined): the results for the Percent Effect in experiment [1] and in experiment [2] were 5.08% and 7.21%, respectively.

Consider `CC(NC(=O)NCCn1ccnc1)c1ccc2c(c1)NC(=O)CO2` (centres undefined), for which the Percent Effect in experiment [1] was 0.942%; in experiment [2] it was 5.67%.

As for `Cc1csc(CNC(=O)NCCc2ccc3c(c2)OCCO3)n1`, the results for the Percent Effect in experiment [1] and in experiment [2] were -5.39% and -15.4%, respectively.

As for `OC1CCCN(Cc2c(-c3ccco3)[nH]c3ncccc23)C1` (centres undefined), the Percent Effect in experiment [1] was -0.134%; in experiment [2], 6.33%.

On to `CC1CN(Cc2noc(C3CC3)n2)CCN1Cc1nccn1C` (centres undefined), for which the results for the Percent Effect in experiment [1] and in experiment [2] were -4.25% and -11.1%, respectively.

Consider `CC(NC(=O)NCC1(c2ccc(F)cc2)CCC1)c1nncn1C` (centres undefined), for which the Percent Effect came out at 2.25% in experiment [1] and 32.9% in experiment [2].

For the compound `Cc1noc(-c2ccc(N3CCCC(C(=O)N4CCSCC4)C3)nc2)n1` (centres undefined), the figures for the Percent Effect in experiment [1] and in experiment [2] were -3.39% and 10.1%, respectively.

On to `Cc1ccoc1C(=O)N1C[C@@H]2[C@@H](C1)OCC(=O)N2Cc1cccnc1`, for which the values for the Percent Effect in experiment [1] and in experiment [2] were 2% and -12.8%, respectively.

In the case of `Cc1nc(CC(=O)N2CCCN(c3ccc(C#N)cc3)CC2)cs1`, the Percent Effect in experiment [1] is -8.71%; in experiment [2], -26.6%.

Take `Cc1nc(C)n(CC2CCCCN2Cc2ncc(C(C)(C)C)o2)n1` (centres undefined): the results for the Percent Effect in experiment [1] and in experiment [2] were -7.07% and -41%, respectively.

On to `CC(=O)c1cc(CC(=O)NCc2ccc(CN(C)C)cc2)cs1`, for which the Percent Effect was 1.66% in experiment [1] and -38.2% in experiment [2].

`CCC1CN(CCC(=O)N(C)C)CCN1CCOC` (centres undefined): the results for the Percent Effect in experiment [1] and in experiment [2] were 2.89% and 22.5%, respectively.

Turning to `Cc1occc1C(=O)N1CCc2c(COCC3CC3)cncc2C1`, the Percent Effect in experiment [1] is -0.443%; in experiment [2], -11.9%.

Take `CCn1cc2c(n1)CN(C(=O)c1ccncc1)CC2COCC1CC1` (centres undefined): the Percent Effect in experiment [1] is 3.06%; in experiment [2], -17.4%.

In the case of `c1ccc(OCC2CC3(CCN(Cc4ccncc4)CC3)CO2)nc1` (centres undefined), the Percent Effect was 1.19% in experiment [1] and -30.5% in experiment [2].

Regarding `Cc1nnc(N2CC[C@H]3C[C@H](C(=O)N4CCOCC4)O[C@H]3C2)s1`, the Percent Effect in experiment [1] is 3.25%; in experiment [2], -4.69%.

With `Cn1cnc2c1C(COCC1CC1)CN(Cc1ccsc1)C2` (centres undefined), the Percent Effect was 5.14% in experiment [1] and -1.62% in experiment [2].

As to `COCC(O)CNC(=O)c1coc(COc2ccc3sc(C)nc3c2)n1` (centres undefined), the Percent Effect in experiment [1] was 5.55%; in experiment [2], -20%.

As to `CC(C)NC(=O)c1n[nH]c(-n2cnnc2)n1`, the figures for the Percent Effect in experiment [1] and in experiment [2] were -4.62% and -0.0919%, respectively.

Turning to `COCCN(Cc1nc2c(cnn2C)c(=O)[nH]1)Cc1ccco1`, the figures for the Percent Effect in experiment [1] and in experiment [2] were 0.88% and 22.5%, respectively.

In the case of `CCn1c(C)cc(C(=O)N2CCCC(n3nc(C)nc3C)C2)c1C` (centres undefined), the Percent Effect in experiment [1] was -4.26%; in experiment [2] it was 16%.

Turning to `CN1CC(C(=O)NC(C)(C)C)CC1=O` (centres undefined), the results for the Percent Effect in experiment [1] and in experiment [2] were 0.616% and -21.3%, respectively.

As to `CN(C)CCN(Cc1cccc(C(F)(F)F)c1)C(=O)c1cc[nH]n1`, the Percent Effect in experiment [1] is 0.947%; in experiment [2], -18.8%.

`N#Cc1ccc(NCCNc2ccc(C(F)(F)F)cn2)nc1`: the Percent Effect in experiment [1] is -3.59%; in experiment [2], 45.1%.

As to `CCN1CCCN(C(=O)c2cnc(OC(C)C)c(Cl)c2)CC1`, the values for the Percent Effect in experiment [1] and in experiment [2] were -0.365% and -50.8%, respectively.

As for `COc1ccc(C2=CCN(C(=O)CN(C)Cc3ccoc3)CC2)cc1`, the Percent Effect in experiment [1] was -8.11%; in experiment [2] it was -67.5%.

On to `c1cnn(CC2CCCCN2Cc2cn3ccsc3n2)c1` (centres undefined), for which the Percent Effect was 1.03% in experiment [1] and -12.1% in experiment [2].

`COc1cc(S(=O)(=O)N2CCCc3ccccc32)cc(C(=O)O)c1OC`: the Percent Effect in experiment [1] was 7.13%; in experiment [2] it was -8.55%.

In the case of `CC(C)OCc1ncn2c1CN(Cc1ccc(F)cc1)CCC2`, the values for the Percent Effect in experiment [1] and in experiment [2] were -1.67% and 3.71%, respectively.

As to `N#Cc1ccc(CNC(=O)NC2CCN(CC(F)F)CC2)cc1`, the figures for the Percent Effect in experiment [1] and in experiment [2] were -4.22% and -8.96%, respectively.

`Cc1cc(C)c(CNC(=O)N2CCN(c3ncccn3)CC2)c(=O)[nH]1`: the Percent Effect in experiment [1] was -0.7%; in experiment [2], -6.87%.

`Cc1nccc(-c2cccc(NCC(=O)N3CCNC3=O)c2)n1`: the Percent Effect is 2.42% in experiment [1] and 8.66% in experiment [2].

As for `COc1cc(C)nc(N2CCN(C(=O)CN(C)C3CC3)CC2)n1`, the Percent Effect in experiment [1] was 0.9%; in experiment [2], -33.1%.

Consider `O=C(CCCc1nnc(-c2ccccc2)o1)N1CCN(CCO)CC1`, for which the Percent Effect is 2.54% in experiment [1] and -26.3% in experiment [2].

Regarding `CCN(CC)C(=O)CCNc1cncc(-n2nc(C)cc2C)n1`, the Percent Effect is 1.51% in experiment [1] and -34.2% in experiment [2].

As for `Cc1ccc(C(=O)NCCCNS(C)(=O)=O)cc1-n1cccc1`, the Percent Effect in experiment [1] is -0.21%; in experiment [2], -17.9%.

On to `CCc1ccc(NC(=O)c2cnc(N3CCN(C)CC3)nc2C)cc1`, for which the Percent Effect in experiment [1] was -0.248%; in experiment [2], -28%.
